Source: PubChem BioAssay
HADH2 inhib: qHTS Assay for Inhibitors of HADH2 (Hydroxyacyl-Coenzyme A Dehydrogenase, Type II); 3-hydroxyacyl-CoA dehydrogenase type-2 (Homo sapiens), Q99714; recombinant HADH2, NADH fluorescence, beta-hydroxybutyryl-CoA; Potency, µM (top dose mostly 57.1 µM), for the others: at the highest dose activity change, negative = inhibition, actives largely listed as inhibitors; 73,000 tested, 3.4% active; AID 886, 2007; note: potency is the fitted concentration of half-maximal effect; % is set by controls: 0 for no effect and ±100 for the full control effect; nearly all actives have a fitted effect of over 60% in size
Target sequence (Q99714 whole entry, looked up, one chain of several): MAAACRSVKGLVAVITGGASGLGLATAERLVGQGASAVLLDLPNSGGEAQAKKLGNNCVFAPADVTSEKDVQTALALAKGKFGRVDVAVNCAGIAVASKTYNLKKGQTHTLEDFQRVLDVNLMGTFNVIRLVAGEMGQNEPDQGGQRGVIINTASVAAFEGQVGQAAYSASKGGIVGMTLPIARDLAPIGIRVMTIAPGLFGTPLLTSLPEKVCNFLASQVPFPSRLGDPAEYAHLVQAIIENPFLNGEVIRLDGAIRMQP
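20 nM HADH2 + cpd, 15 min RT; add 1 mM NAD+/90 uM beta-hydroxybutyryl-CoA; kinetic fluorescence 360/450 nm, 4 min. Tris-HCl pH 9.0, 0.01% Tween-20.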
AID923: qHTS Assay for Allosteric/Competitive Inhibitors of Caspase-1: Spectroscopic Profiling in AFC Spectral Region; compound fluorescence, AFC spectral region (405/520 nm); Potency, µM (highest dose often 57.5 µM), for inactives: at the highest dose fluorescence increase, usual class: activators; 75,000 tested, 1.1% active; AID 923, 2007; note: potency is the fitted concentration of half-maximal effect; 0% is about no effect
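Compound autofluorescence profiled at 405 nm ex/520 nm em during kinetic caspase 1 run (50 nM enzyme, 5 uM Ac-WEHD-AFC, HEPES pH 7.5, 10 mM DTT). Titration up to 57 uM; baseline from regression intercept, normalized to AFC standard curve.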
HSD17B inhib: qHTS Assay for Inhibitors of HSD17B4, hydroxysteroid (17-beta) dehydrogenase 4; 3-hydroxyacyl-CoA dehydrogenase type-2 (Homo sapiens), Q99714; recombinant HSD17B10, NADH fluorescence kinetic; 75,000 tested, 7.6% active; Potency, µM (series often up to 57.1 µM), inactives show top-dose activity change, negative = inhibition, actives largely listed as inhibitors;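 note: the protocol describes HADH2 (HSD17B10) and not the HSD17B4 of the title; potency is the fitted concentration of half-maximal effect; % is set by controls: 0 for no effect and ±100 for the full control effect; nearly all actives have a fitted effect of over 70% in size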
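Activity followed as NADH fluorescence increase (ex 360, em 450 nm) every 30 seconds for 4 min, using final 90 uM beta-hydroxybutyryl CoA and 1 mM NAD+. Recombinant His-tagged enzyme, 20 nM, pH 9.0 Tris buffer, 15 min compound preincubation.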
A350 fluor: qHTS Assay for Spectroscopic Profiling in A350 Spectral Region. 59,000 tested, 11% active. Compound autofluorescence, 340/450 nm, Alexa 350 dye-equivalents; stronger effect = higher value. max dye-equivalent concentration, M; in the data active = max dye-equivalent concentration above about 10 nM; inconclusive = mostly about 1.1 nM to 9.6 nM
CRE-bla Fsk: Cell signaling CRE-BLA (Fsk stim) | AID 662, 2007 | Potency, µM (top dose mostly 38.2 µM), for the others: at the top dose activity change, negative = inhibition, most hits filed as activators | 71,000 tested, 2.5% active | CHO CRE-bla reporter (cAMP response element driving beta-lactamase), forskolin EC10, beta-lactamase ratio; active = well fitted activation curve with a large enough effect in the signal ratio, with a control signal flat, not every such curve was filed as active; inconclusive = small, poorly fitted or top-dose-only effect, or effect the other way, or a change in a side signal; the % refers to the signal ratio; note: potency is the fitted concentration of half-maximal effect; % of control where 0% means no effect
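The 460nm/530nm emission ratio after CCF4 loading defined %Activity, from which AC50 values were obtained. CRE-bla CHO cells received compound dilution series together with an EC10 level of NKH 477 for 3 hours at 37 degrees Celsius.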
4MU fluor: qHTS Assay for Spectroscopic Profiling in 4-MU Spectral Region; compound autofluorescence, 340/450 nm, 4-MU equivalents; stronger effect = higher value; max dye-equivalent concentration, M; 59,000 tested, 11% active; AID 589, 2007; in the data active = max dye-equivalent concentration above about 10 nM; inconclusive = mostly about 1.1 nM to 9.6 nM
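Intrinsic fluorescence at 340/450 nm (ex/em) was read after 15 min at room temperature in pH 8.0, 100 mM Tris. Each compound concentration expressed as 4-MU-equivalent concentration from a six-point 4-MU standard series on each plate.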
An asterisk follows results filed as active; i = inactive; u = inconclusive; x = no result shown; ! = a repeat was not active; [ ] = remark or other dose. Most compounds without a hit are left out; they make up all but 14% or so of the library. Unless noted, calls come from the whole dose curve; as a rule, active = well fitted curve in the direction sought with a large enough effect; inconclusive = small, poorly fitted or top-dose-only effect, or another doubt; inactive = no such curve, though single readings can be large; an effect the other way counts as inactive or inconclusive.

SMILES	HADH2 inhib	AID923	HSD17B inhib	A350 fluor	CRE-bla Fsk	4MU fluor
CCOC(=O)c1cc(C)n(-n2cnnc2)c1C	3%	-2%	16%	i	1%	i
CCOC(=O)CN1C(=O)COc2ccc(Cl)cc21	-4%	-1%	7%	i	2%	i
CCOC(=O)CSc1nc2cc(C(=O)NCc3ccco3)ccc2c(=O)n1-c1ccc(F)cc1	5%	0%	5%	u	-2%	u
COc1ccc2[nH]c3c(NCCN(C(C)C)C(C)C)ncnc3c2c1	32µM*	4%	32µM*	2.8e-07M*	26%	2.2e-07M*
COc1ccc(N2C3=[N+](CCCC3)CC2(C)O)cc1 (stereo unspecified)	-8%	0%	1%	i	-8%	i
O=C(Nc1ccc(-c2nc3ncccc3o2)cc1)c1ccc(Br)o1	i	3%	16µM*	8.5e-07M*	24%	5.8e-07M*
O=C(Cc1cccs1)Nc1ccc(S(=O)(=O)Nc2ncccn2)cc1	u	1%	25µM*	i	-8%	i
COC(=O)c1cc(OC)c(OC)c(OC)c1N	-11%	0%	-16%	7.4e-08M*	u	5.8e-08M*
COc1cc(OC)c2c(c1Cl)O[C@@]1(C2=O)[C@H](C)CC(=O)C[C@@H]1OC	-12%[25.6 µM]	-3%[25.7 µM]	13µM*	1.2e-08M*	-7%[17.1 µM]	1.4e-08M*
CC(C)N1C(=O)CCC1C(=O)NC1CCCC1 (stereo unspecified)	7%	1%	12%	1.1e-08M*	1%	u
O=C(Nc1ccccn1)c1cc(-n2cnnc2)ccc1Cl	-1%	0%	11%	u	-13%	i
Cc1cc(C)n(C/C=C/Cn2nc(C)cc2C)n1	-1%	2%	5%	i	-2%	i
c1ccc(-c2ccc(N3CC4(CCNCC4)C3)cc2)cc1	u	1%	25µM*	i	u	i
O=c1cc(CN2CCc3ccccc32)nc2sccn12	-2%	4%	-3%	u	0%	u
CCCN1C(=O)c2ccccc2NC1c1ccc(OC)cc1OC (stereo unspecified)	32µM*	7%	25µM*	9.9e-07M*	u	8.5e-07M*
Clc1cccc(Nc2c3c(nc4ncnn24)CCC3)c1	6%	0%	-2%	i	u	i
Cc1ccc(Cl)c(Nc2ccccc2C(=O)O)c1Cl	-2%[25.6 µM]	1%	2%	i	-2%[17.1 µM]	i
COC(=O)c1[nH]c2ccc(C)cc2c1NC(=O)CN1CCN(c2ccc(F)cc2)CC1	-12%	2%	u	u	-13%	u
CCOC(=O)C1=C(C)NC(C)=C(C(=O)OCC)C1C(=O)OC1CCOC1=O (stereo unspecified)	-2%	5%	u	2e-07M*	9%	1.5e-07M*
CCCn1c(-c2ccc(F)cc2)nc2c(NCCCCN(C)C)nc(C)nc21	-21%	1%	25µM*	x	8%	x
CCOc1ccc2nc(NC(=O)Cn3cnc4c3c(=O)n(C)c(=O)n4C)sc2c1	4%	-2%	-4%	i	u	i
CCOc1ccccc1NC(=O)CCSc1nc2n[nH]c(C)c2c(=N)n1-c1ccccc1Cl	u	1%	u	i	1.6µM*	i
COC(=O)c1ccc(CC(=O)c2ccc(O)cc2O)o1	u	0%	-9%	x	x	x
CN(C)Cc1ccccc1-c1cncnc1NCc1cccnc1	u	0%	u	i	2%	i
c1coc(C2Nc3cccc4cccc(c34)N2)c1	7.9µM*	6%	2µM*	u	8%	u
SMILES	HADH2 inhib	AID923	HSD17B inhib	A350 fluor	CRE-bla Fsk	4MU fluor
CCOC(=O)CSc1ccc2nnc(-c3cccnc3)n2n1	u	-3%	32µM*	x	u	x
O=C(COc1ccccc1)Nc1ccccc1C(=O)NCc1ccco1	4%	0%	u	i	-1%	i
CCOc1ccc(NC(=O)CN2C(=O)C3CC=CCC3C2=O)cc1 (stereo unspecified)	0%	-1%	2%	i	-3%	i
CCCCN1CC(O)=C(c2nc3ccccc3[nH]2)C1=N	-1%	18%	-10%	1.6e-07M*	u	1.6e-07M*
O=C(CSc1nnc(C2CC2)n1Cc1ccccc1)c1ccc(S(=O)(=O)N2CCOCC2)cc1	-1%	0%	-2%	i	1%	i
Cc1ccc(OCCN2C(=O)CSC2=O)cc1	3%	1%	1%	i	15%	i
C#CCCCO/N=C1/C[C@@H](O)[C@@H](O)[C@@H]2[C@@H]3C(=O)N(c4cccc(Oc5ccccc5)c4)C(=O)[C@H]3CC[C@@H]12	10%[11.4 µM]	-1%[11.5 µM]	0%[11.4 µM]	x	x	x
CCN(CC)C(=O)CSc1ncnc2c1cnn2Cc1ccccc1	22%	2%	-27%	1.4e-08M*	-9%	1.1e-08M*
CC(O)c1nc2ccc(Cc3ccc4nc(C(C)O)[nH]c4c3)cc2[nH]1 (stereo unspecified)	-5%	1%	-4%	i	u	i
N#Cc1cccc(-c2nccc(NCc3ccccc3)n2)c1	2%	0%	1%	4.8e-08M*	u	4.3e-08M*
NCCC[C@@H](CC(=O)N[C@@H]1CCCC[C@H]1C(=O)N[C@H](CC(=O)N[C@@H](CCC(=O)O)CC(=O)O)Cc1c[nH]c2ccccc12)NC(=O)C[C@H](Cc1c[nH]c2ccccc12)NC(=O)[C@@H]1CNCC[C@H]1N	12%	x	x	x	-15%	x
CN(C)CCC(c1ccc(Cl)cc1)c1ccccn1 (stereo unspecified)	2%	3%	6%	x	-1%	x
CCOC(=O)c1c(N)sc(C(=O)N2CCOCC2)c1C	-7%	0%	9%	1.5e-08M*	13%	1.5e-08M*
CCOCCn1c(-c2ccc(OC)cc2)nc2ccccc21	-14%	8%	25µM*	x	9%	x
Cc1ccc(/C=N/c2sc3c(c2C#N)CCCCC3)o1	5µM*	7%	32µM*	i	-6%	i
COc1cccc(NC(=O)CSc2nnc(-c3cc(C)n(-c4ccccc4)c3C)o2)c1	17%	-2%	3%	i	u	i
CCNc1nc(NCC)n2c(SCc3nc4ccccc4c(=O)[nH]3)nnc2n1	20%	4%	1%	u	0.25µM*	i
O=C(NCCCN1CCCC1=O)c1csc2ccccc12	-1%	0%	4%	i	-4%	i
COc1ccc(C2/C(=C(\O)c3ccc4c(c3)OCCO4)C(=O)C(=O)N2CCCN(C)C)cc1 (stereo unspecified)	x	x	x	i	x	i
Cc1nc2cnc(Oc3ccccc3)nc2n(CCC#N)c1=O	-8%	0%	-4%	i	-2%	i
Cc1ccc(CCNC(=O)CC2Oc3ccc(C)cc3NC2=O)cc1 (stereo unspecified)	2%	0%	-1%	x	-4%	x
